# About 410 targets per protein were measured; listed, in parts, are those with the strongest signals and a random draw of the rest.
# Experiments:
# Assay in all cases: glycan array binding signal (z-score within array); higher = stronger binding
# Settings in all cases: glycan notation: IUPAC condensed, linker removed
# [1] = biological target: Fuc(a1-2)Gal
# Method in brief: (§1)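 Glycan array data were curated from 3228 arrays in the Consortium for Functional Glycomics database and kept only where the protein sequence was available. Glycan names were converted to IUPAC-condensed notation, and columns mapping to the same glycan were averaged. The binding signal is a within-array Z-score, averaged across arrays of the same protein sequence at different concentrations or buffers and across linkers. Negative Z-scores can be read as non-binding.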
# [2] = biological target: Fuc(a1-2)Gal(b1-3)GalNAc(a1-3)[Fuc(a1-2)]Gal(b1-4)GlcNAc
# Method in brief: as §1
# [3] = biological target: Fuc(a1-2)Gal(b1-3)GlcNAc(b1-3)[Neu5Ac(a2-6)Gal(b1-4)GlcNAc(b1-6)]Gal(b1-4)Glc
# Method in brief: as §1
# [4] = biological target: Fuc(a1-2)Gal(b1-4)GlcNAc(b1-2)Man(a1-3)[Fuc(a1-2)Gal(b1-4)GlcNAc(b1-2)Man(a1-6)]Man(b1-4)GlcNAc(b1-4)GlcNAc
# Method in brief: as §1
# [5] = biological target: Fuc(a1-2)Gal(b1-4)GlcNAc(b1-3)[Fuc(a1-3)[Gal(b1-4)]GlcNAc(b1-6)]Gal(b1-4)Glc
# Method in brief: as §1
# [6] = biological target: Fuc(a1-2)Gal(b1-4)GlcNAc(b1-6)GalNAc
# Method in brief: as §1
# [7] = biological target: Fuc(a1-2)[Gal(a1-3)]Gal(b1-4)GlcNAc(b1-6)GalNAc
# Method in brief: as §1
# [8] = biological target: Fuc(a1-2)[GalNAc(a1-3)]Gal(b1-3)GalNAc(b1-3)Gal(a1-4)Gal(b1-4)Glc
# Method in brief: as §1
# [9] = biological target: Fuc(a1-2)[GalNAc(a1-3)]Gal(b1-3)GlcNAc(b1-2)Man(a1-3)[Fuc(a1-2)[GalNAc(a1-3)]Gal(b1-3)GlcNAc(b1-2)Man(a1-6)]Man(b1-4)GlcNAc(b1-4)[Fuc(a1-6)]GlcNAc
# Method in brief: as §1
# [10] = biological target: Fuc(a1-2)[GalNAc(a1-3)]Gal(b1-4)GlcNAc(b1-2)Man
# Method in brief: as §1
# [11] = biological target: Fuc(a1-3)[Gal(b1-4)]GlcNAc(b1-3)Gal(b1-4)[Fuc(a1-3)]GlcNAc
# Method in brief: as §1
# [12] = biological target: Fuc(a1-3)[Gal(b1-4)]GlcNAc(b1-3)GalNAc
# Method in brief: as §1
# [13] = biological target: Fuc(a1-3)[Gal(b1-4)]GlcNAc(b1-6)[Gal(b1-3)GlcNAc(b1-3)]Gal(b1-4)Glc
# Method in brief: as §1
# [14] = biological target: Gal(a1-3)Gal(b1-3)GlcNAc(b1-6)GalNAc
# Method in brief: as §1
# [15] = biological target: Gal(a1-3)[Gal(a1-4)]Gal(b1-4)GlcNAc
# Method in brief: as §1
# [16] = biological target: Gal(a1-6)Glc
# Method in brief: as §1
# [17] = biological target: Gal(b1-3)GalNAc(b1-3)Gal
# Method in brief: as §1
# [18] = biological target: Gal(b1-3)GlcNAc(b1-2)Man(a1-3)[Gal(b1-3)GlcNAc(b1-2)Man(a1-6)]Man(b1-4)GlcNAc(b1-4)[Fuc(a1-6)]GlcNAc
# Method in brief: as §1
# [19] = biological target: Gal(b1-3)GlcNAc(b1-3)Gal(b1-4)GlcNAc(b1-6)[Gal(b1-3)GlcNAc(b1-3)]Gal(b1-4)Glc
# Method in brief: as §1
# [20] = biological target: Gal(b1-4)GlcNAc
# Method in brief: as §1
# [21] = biological target: Gal(b1-4)GlcNAc(a1-6)Gal(b1-4)GlcNAc
# Method in brief: as §1
# [22] = biological target: Gal(b1-4)GlcNAc(b1-2)Man(a1-3)[GlcNAc(b1-2)Man(a1-6)]Man(b1-4)GlcNAc(b1-4)GlcNAc
# Method in brief: as §1
# [23] = biological target: Gal(b1-4)GlcNAc(b1-3)[Fuc(a1-3)GlcNAc(b1-6)]Gal(b1-4)Glc
# Method in brief: as §1
# [24] = biological target: Gal(b1-4)GlcNAc(b1-6)Gal(b1-4)GlcNAc
# Method in brief: as §1
# [25] = biological target: Gal3S(b1-4)[Fuc(a1-3)]Glc6S
# Method in brief: as §1
# [26] = biological target: Gal3S(b1-4)[Fuc(a1-3)]GlcNAc
# Method in brief: as §1
# [27] = biological target: Gal6P(b1-4)GlcNAc
# Method in brief: as §1
# [28] = biological target: Gal6S(b1-3)GlcNAc
# Method in brief: as §1
# [29] = biological target: Gal6S(b1-4)Glc6S
# Method in brief: as §1
# [30] = biological target: GalNAc(a1-3)GalNAc(b1-3)Gal(a1-4)Gal(b1-4)Glc
# Method in brief: as §1
# [31] = biological target: GalNAc(b1-4)GlcNAc
# Method in brief: as §1
# [32] = biological target: GalNAc(b1-4)GlcNAc(b1-2)Man(a1-3)[GalNAc(b1-4)GlcNAc(b1-2)Man(a1-6)]Man(b1-4)GlcNAc(b1-4)GlcNAc
# Method in brief: as §1
# [33] = biological target: GalNAc3S(b1-4)GlcNAc3S
# Method in brief: as §1
# [34] = biological target: Glc(b1-4)Glc
# Method in brief: as §1
# [35] = biological target: GlcNAc(b1-2)Man(a1-3)[GlcNAc(b1-4)][GlcNAc(b1-2)Man(a1-6)]Man(b1-4)GlcNAc(b1-4)GlcNAc
# Method in brief: as §1
# [36] = biological target: GlcNAc(b1-2)[GlcNAc(b1-6)]Man(a1-6)[GlcNAc(b1-4)][GlcNAc(b1-2)Man(a1-3)]Man(b1-4)GlcNAc(b1-4)GlcNAc
# Method in brief: as §1
# [37] = biological target: GlcNAc(b1-3)Gal(b1-4)GlcNAc(b1-3)Gal(b1-4)GlcNAc(b1-2)[GlcNAc(b1-3)Gal(b1-4)GlcNAc(b1-3)Gal(b1-4)GlcNAc(b1-6)]Man(a1-6)[GlcNAc(b1-3)Gal(b1-4)GlcNAc(b1-3)Gal(b1-4)GlcNAc(b1-2)Man(a1-3)]Man(b1-4)GlcNAc(b1-4)[Fuc(a1-6)]GlcNAc
# Method in brief: as §1
# [38] = biological target: GlcNAc(b1-3)Gal(b1-4)GlcNAc(b1-3)Gal(b1-4)GlcNAc(b1-3)GalNAc
# Method in brief: as §1
# [39] = biological target: GlcNAc(b1-6)GalNAc
# Method in brief: as §1
# [40] = biological target: Kdn(a2-3)Gal(b1-4)Glc
# Method in brief: as §1
# [41] = biological target: Man(a1-2)Man(a1-3)[Man(a1-2)Man(a1-6)]Man(a1-6)[Man(a1-2)Man(a1-2)Man(a1-3)]Man(b1-4)GlcNAc(b1-4)GlcNAc
# Method in brief: as §1
# [42] = biological target: Man(a1-2)Man(a1-6)[Man(a1-3)]Man(a1-6)[Man(a1-2)Man(a1-2)Man(a1-3)]Man
# Method in brief: as §1
# [43] = biological target: Man(a1-3)[Man(a1-6)]Man(a1-6)[Man(a1-3)]Man
# Method in brief: as §1
# [44] = biological target: Man(a1-6)Man
# Method in brief: as §1
# [45] = biological target: Neu5Ac(a2-3)Gal(b1-3)GlcNAc(b1-2)Man(a1-3)[Neu5Ac(a2-3)Gal(b1-3)GlcNAc(b1-2)Man(a1-6)]Man(b1-4)GlcNAc(b1-4)GlcNAc
# Method in brief: as §1
# [46] = biological target: Neu5Ac(a2-3)Gal(b1-3)GlcNAc6S
# Method in brief: as §1
# [47] = biological target: Neu5Ac(a2-3)Gal(b1-4)GlcNAc(b1-3)Gal(b1-3)GlcNAc
# Method in brief: as §1
# [48] = biological target: Neu5Ac(a2-3)Gal(b1-4)GlcNAc6S
# Method in brief: as §1
# [49] = biological target: Neu5Ac(a2-6)Gal(b1-4)GlcNAc(b1-2)Man(a1-3)Man(b1-4)GlcNAc(b1-4)GlcNAc
# Method in brief: as §1
# [50] = biological target: Neu5Ac(a2-6)Gal(b1-4)GlcNAc(b1-2)Man(a1-3)[Man(a1-6)]Man(b1-4)GlcNAc(b1-4)GlcNAc
# Method in brief: as §1
# [51] = biological target: Neu5Ac(a2-6)GlcNAc(b1-4)GlcNAc(b1-4)GlcNAc
# Method in brief: as §1
# [52] = biological target: Neu5Ac(a2-8)Neu5Ac(a2-3)Gal(b1-3)GalNAc(b1-4)[Neu5Ac(a2-8)Neu5Ac(a2-3)]Gal(b1-4)Glc
# Method in brief: as §1
# [53] = biological target: Neu5Ac(a2-8)Neu5Ac(a2-3)[Gal(b1-3)GalNAc(b1-4)]Gal(b1-4)Glc
# Method in brief: as §1
# [54] = biological target: Neu5Gc(a2-3)Gal(b1-4)[Fuc(a1-3)]GlcNAc
# Method in brief: as §1
binder,measurement,setting,value
"AT1G77380(17) (Arabidopsis thaliana), Q39134 (protein) MVQNHQTVLAVDMPQTGGSKYLDDDGKNKRTGSVWTASAHIITAVIGSGVLSLAWATAQLGWLAGPVVMLLFSAVTYFTSSLLAACYRSGDPISGKRNYTYMDAVRSNLGGVKVTLCGIVQYLNIFGVAIGYTIASAISMMAIKRSNCFHKSGGKDPCHMNSNPYMIAFGLVQILFSQIPDFDQLWWLSILAAVMSFTYSSAGLALGIAQVVVNGKVKGSLTGISIGAVTETQKIWRTFQALGDIAFAYSYSIILIEIQDTVKSPPSEEKTMKKATLVSVSVTTMFYMLCGCMGYAAFGDLSPGNLLTGFGFYNPYWLLDIANAAIVIHLIGAYQVYCQPLFAFIEKQASIQFPDSEFIAKDIKIPIPGFKPLRLNVFRLIWRTVFVIITTVISMLLPFFNDVVGLLGALGFWPLTVYFPVEMYIAQKKIPRWSTRWVCLQVFSLGCLVVSIAAAAGSIAGVLLDLKSYKPFRSEY",glycan array binding signal (z-score),[1],2.99
same,glycan array binding signal (z-score),[2],2.89
same,glycan array binding signal (z-score),[3],-0.856
same,glycan array binding signal (z-score),[4],-0.43
same,glycan array binding signal (z-score),[5],2.76
same,glycan array binding signal (z-score),[6],-0.513
same,glycan array binding signal (z-score),[7],-0.886
same,glycan array binding signal (z-score),[8],4.03
same,glycan array binding signal (z-score),[9],-0.716
same,glycan array binding signal (z-score),[10],1.32
same,glycan array binding signal (z-score),[11],-0.28
same,glycan array binding signal (z-score),[12],0.285
same,glycan array binding signal (z-score),[13],2.75
same,glycan array binding signal (z-score),[14],-0.733
same,glycan array binding signal (z-score),[15],3.09
same,glycan array binding signal (z-score),[16],-0.766
same,glycan array binding signal (z-score),[17],-0.955
same,glycan array binding signal (z-score),[18],3.2
same,glycan array binding signal (z-score),[19],1.9
same,glycan array binding signal (z-score),[20],-0.639
same,glycan array binding signal (z-score),[21],2.75
same,glycan array binding signal (z-score),[22],-0.757
same,glycan array binding signal (z-score),[23],0.166
same,glycan array binding signal (z-score),[24],-0.725
same,glycan array binding signal (z-score),[25],0.338
same,glycan array binding signal (z-score),[26],-0.327
same,glycan array binding signal (z-score),[27],-0.442
same,glycan array binding signal (z-score),[28],-0.519
same,glycan array binding signal (z-score),[29],-0.34
same,glycan array binding signal (z-score),[30],-0.209
same,glycan array binding signal (z-score),[31],2.31
same,glycan array binding signal (z-score),[32],7.58
same,glycan array binding signal (z-score),[33],-0.031
same,glycan array binding signal (z-score),[34],0.66
same,glycan array binding signal (z-score),[35],-0.289
same,glycan array binding signal (z-score),[36],-0.522
same,glycan array binding signal (z-score),[37],0.854
same,glycan array binding signal (z-score),[38],-0.766
same,glycan array binding signal (z-score),[39],2.85
same,glycan array binding signal (z-score),[40],4.07
same,glycan array binding signal (z-score),[41],3.3
same,glycan array binding signal (z-score),[42],-0.524
same,glycan array binding signal (z-score),[43],-0.782
same,glycan array binding signal (z-score),[44],-0.696
same,glycan array binding signal (z-score),[45],-0.809
same,glycan array binding signal (z-score),[46],0.954
same,glycan array binding signal (z-score),[47],-1.04
same,glycan array binding signal (z-score),[48],-0.786
same,glycan array binding signal (z-score),[49],-0.792
same,glycan array binding signal (z-score),[50],-0.896
same,glycan array binding signal (z-score),[51],0.349
same,glycan array binding signal (z-score),[52],-0.862
same,glycan array binding signal (z-score),[53],-0.73
same,glycan array binding signal (z-score),[54],-0.363

# Source: the supplement of paper PMC8728848
